From the supplement of paper PMC12494721
Counter-ions that a name gives are not always drawn. A number with no mark means an inactive call.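 Rule for the calls: for the amine columns active = adjusted P below 0.05 in both replicates with a change the same way and a mean fold change under 0.8 or over 1.25; inactive = the rest.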

Each compound was assayed on Clostridium sporogenes DSM 1664 (assay: fold change of Tryptamine concentration vs plate DMSO controls (fold change (ratio)); higher = more amine produced, active = hit call of the paper (significant change in both replicates, either direction)). Conditions: incubation time: 27 h, anaerobic, 37 °C.
Outline: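 Anaerobic mGAM cultures of four gut bacterial strains were grown at 37 °C for 27 h in 80 µL wells, starting at OD 0.1 before 1:1 dilution. Compounds were at 20 µM final (sweeteners 50 µM). Whole cultures were extracted with cold acetonitrile/methanol containing 0.1% formic acid and centrifuged. Amines were quantified by LC–triple-quadrupole MS (dynamic MRM) against external calibration curves and drift-corrected within batch. Each value is the fold change versus plate DMSO controls, averaged over 2 biological replicates.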

| SMILES | fold change of Tryptamine concentration |
| --- | --- |
| OC[C@H]1O[C@@H](O[C@H]2[C@H](O)[C@@H](O)[C@H](O)O[C@@H]2CO)[C@H](O)[C@@H](O)[C@H]1O [Lactose] (50 µM) | 0.96 |
| C[C@@]12CC[C@@H]3[C@@](CC[C@H]4[C@@]3(C)CCC[C@@]4(C)C(=O)O)(CC1=O)C2 [Iso-Steviol] (50 µM) | 0.905 |
| CCCCOc1ccc(C(=O)CCN2CCCCC2)cc1 [Dyclonine hydrochloride] (20 µM) | 0.989 |
| CN(C)c1nc(N(C)C)nc(N(C)C)n1 [Altretamine] (20 µM) | 0.977 |
| c1ccc(CNc2ncnc3nc[nH]c23)cc1 [Aminopurine, 6-benzyl] (20 µM) | 0.971 |
| OCCN1CCN(CC/C=C2/c3ccccc3Sc3ccc(C(F)(F)F)cc32)CC1 [Flupentixol dihydrochloride cis-(Z)] (20 µM) | 1.12 |
| Cc1onc(-c2ccccc2)c1C(=O)N[C@@H]1C(=O)N2[C@@H]1SC(C)(C)[C@@H]2C(=O)O [Oxacillin sodium] (20 µM) | 0.0257 (active) |
| Cc1ccc(Cl)c(Nc2ccccc2C(=O)O)c1Cl [Meclofenamic acid sodium salt monohydrate] (20 µM) | 0.879 |
| Clc1ccc(C(Cn2ccnc2)OCc2c(Cl)cccc2Cl)c(Cl)c1 (centres undefined) [Isoconazole] (20 µM) | 0.846 |
| NNc1nncc2ccccc12 [Hydralazine hydrochloride] (20 µM) | 0.967 |
| O=C(O)CCC(=O)c1ccc(-c2ccccc2)cc1 [Fenbufen] (20 µM) | 0.991 |
| C[C@]12CCC(=O)C=C1C=C[C@@H]1[C@@H]2CC[C@@]2(C)[C@H]1CC[C@@]21CCC(=O)O1 [Canrenone] (20 µM) | 1 |
| CCN(CCO)CCCC(C)Nc1ccnc2cc(Cl)ccc12 (centres undefined) [Hydroxychloroquine sulfate] (20 µM) | 0.967 |
| C[C@@H](O)[C@H]1C(=O)N2C(C(=O)O)=C(S[C@@H]3CN[C@H](C(=O)N(C)C)C3)[C@H](C)[C@H]12 [Meropenem] (20 µM) | 0.0316 (active) |
| COc1cc(C(=O)OCCCN2CCCN(CCCOC(=O)c3cc(OC)c(OC)c(OC)c3)CC2)cc(OC)c1OC [Dilazep dihydrochloride] (20 µM) | 1.08 |
| CCOC(=O)n1ccn(C)c1=S [Carbimazole] (20 µM) | 0.937 |
| CCOC(=O)CC(=O)N1CCSC1COc1ccccc1OC (centres undefined) [Moguisteine] (20 µM) | 1.06 |
| CN[C@@H]1[C@@H](O[C@H]2O[C@H](CO)[C@@H](N)[C@H](O)[C@H]2O)OC2C[C@@H](N)[C@@H](O[C@H]3[C@H](O)[C@@H](O)[C@H](N)C[C@@H]3N)OC2[C@@H]1O (some centres undefined) [Apramycin] (20 µM) | 0.998 |
| Cc1c(OCC(F)(F)F)ccnc1C[S+]([O-])c1nc2ccccc2[nH]1 (centres undefined) [Lansoprazole] (20 µM) | 1.02 |
| Cn1c(=O)cc(N2CCC[C@@H](N)C2)n(Cc2ccccc2C#N)c1=O [Alogliptin benzoate] (20 µM) | 1.01 |

| SMILES | fold change of Tryptamine concentration |
| --- | --- |
| Nc1nc(F)nc2c1ncn2[C@@H]1O[C@H](CO)[C@@H](O)[C@@H]1O [Fludarabine] (20 µM) | 1.04 |
| CCN(Cc1ccncc1)C(=O)C(CO)c1ccccc1 (centres undefined) [Tropicamide] (20 µM) | 1.06 |
| CNC1(C)C2CCC(C2)C1(C)C (centres undefined) [Mecamylamine hydrochloride] (20 µM) | 1.06 |
| CC1=NN(c2ccccc2)C(=O)C1 [Edaravone] (20 µM) | 0.939 |
| Nc1ccn([C@@H]2O[C@H](CO)[C@@H](O)C2(F)F)c(=O)n1 [Gemcitabine] (20 µM) | 0.969 |
| CCCC(CCC)C(=O)O[C@H]1C[C@H]2CC[C@@H](C1)[N+]2(C)C [Anisotropine Methylbromide] (20 µM) | 1.06 |
| COc1c(N2CCNC(C)C2)c(F)cc2c(=O)c(C(=O)O)cn(C3CC3)c12 (centres undefined) [Gatifloxacin] (20 µM) | 0.0452 (active) |
| OC(CNCC(O)C1CCc2cc(F)ccc2O1)C1CCc2cc(F)ccc2O1 (centres undefined) [Nebivolol hydrochloride] (20 µM) | 0.94 |
| COc1ccccc1O [Guaiacol] (20 µM) | 1.03 |
| COc1ccc(CC2c3cc(OC)c(OC)cc3CC[N+]2(C)CCC(=O)OCCCCCOC(=O)CC[N+]2(C)CCc3cc(OC)c(OC)cc3C2Cc2ccc(OC)c(OC)c2)cc1OC (centres undefined) [Atracurium besylate] (20 µM) | 1.15 |
| O=C(O)Cc1cc(I)c(Oc2ccc(O)c(I)c2)c(I)c1 [Tiratricol] (20 µM) | 0.592 (active) |
| COc1cc(/C=C/C(=O)N2CCN(CC(=O)N3CCCC3)CC2)cc(OC)c1OC [Cinepazide maleate] (20 µM) | 1.07 |
| C[C@H](CCC(=O)O)[C@H]1CC[C@H]2[C@@H]3C(=O)C[C@@H]4CC(=O)CC[C@]4(C)[C@H]3CC(=O)[C@]12C [Dehydrocholic acid] (20 µM) | 0.96 |
| CN1CCOC(c2ccccc2)c2ccccc2C1 (centres undefined) [Nefopam hydrochloride] (20 µM) | 1.1 |
| CCOc1ccc(NC(N)=O)cc1 [(4-Ethoxyphenyl)urea] (50 µM) | 0.979 |
| CCCCOc1ccc(CC(=O)NO)cc1 [Bufexamac] (20 µM) | 0.989 |
| CCOc1ccc2ccccc2c1C(=O)N[C@@H]1C(=O)N2[C@@H]1SC(C)(C)[C@@H]2C(=O)O [Nafcillin sodium salt monohydrate] (20 µM) | 0.0237 (active) |
| c1ccc2cc3c(ccc4ccccc43)cc2c1 [Benz[a]anthracene] (20 µM) | 1.17 |
| CC(C)NC[C@H](O)COc1cccc2ccccc12 [(S)-(-)-Propranolol hydrochloride] (20 µM) | 1.02 |
